This is part of a sample that, as a whole, favours compounds with a hit. Of some 83,000 tested, about 20% had one in any assay.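 Interpretation: 100, growth as untreated; towards 0, rising growth inhibition; 0, no net growth; 0 to -100, cell death. Compounds scoring below 10 were considered active.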 Active and inactive are the calls of the source.
Legend:
Experiment in all cases: NCI-60 one-dose screen, 48 h (100 = growth as untreated, 0 = no growth, -100 = all killed)
Conditions in all cases: 10 µM unless noted
NCI-H23 lung = tested on: NCI-H23 lung
NCI-H226 lung = tested on: NCI-H226 lung
NCI-H322M lung = tested on: NCI-H322M lung
HOP-62 NSCLC = tested on: HOP-62 NSCLC
HOP-92 NSCLC = tested on: HOP-92 NSCLC
NCI-H522 lung = tested on: NCI-H522 lung
A549/ATCC NSCLC = tested on: A549/ATCC NSCLC
786-0 renal = tested on: 786-0 renal
COLO 205 colon = tested on: COLO 205 colon
DU-145 prostate = tested on: DU-145 prostate
K-562 leukemia = tested on: K-562 leukemia
MALME-3M melanoma = tested on: MALME-3M melanoma
MDA-MB-231 breast = tested on: MDA-MB-231 breast
RXF 393 renal = tested on: RXF 393 renal
SF-268 CNS = tested on: SF-268 CNS
SF-295 CNS = tested on: SF-295 CNS
SF-539 CNS = tested on: SF-539 CNS
UACC-257 melanoma = tested on: UACC-257 melanoma
M14 melanoma = tested on: M14 melanoma
NCI-H460 lung = tested on: NCI-H460 lung

Measured: growth

COc1cc(Cc2cc(-c3ccccc3)nn(Cc3ccccc3)c2=O)cc(OC)c1OC
inactive: NCI-H23 lung 37.4% | NCI-H226 lung 46.2% | NCI-H322M lung 78.5% | HOP-62 NSCLC 66.1% | HOP-92 NSCLC 51.1% | NCI-H522 lung 28.4% | A549/ATCC NSCLC 19.9% | 786-0 renal 49.9% | COLO 205 colon 15.5% | DU-145 prostate 77.7% | K-562 leukemia 20.6% | MALME-3M melanoma 35.2% | MDA-MB-231 breast 50.1% | RXF 393 renal 31.7% | SF-268 CNS 47.4% | SF-295 CNS 31.5% | SF-539 CNS 70% | UACC-257 melanoma 32% | M14 melanoma 44.1%

c1cc(OCCN2CCCCCC2)ccc1CNc1ccc2nc(CCC3CCCCC3)[nH]c2c1
active: COLO 205 colon -48% | K-562 leukemia 3.02% | MALME-3M melanoma -72.6% | M14 melanoma -69.9%
inactive: NCI-H23 lung 82.6% | NCI-H226 lung 60.8% | NCI-H322M lung 81.7% | HOP-62 NSCLC 60.5% | HOP-92 NSCLC 23.3% | NCI-H522 lung 68.5% | A549/ATCC NSCLC 70.8% | 786-0 renal 54.2% | DU-145 prostate 69.8% | MDA-MB-231 breast 25.5% | RXF 393 renal 56.2% | SF-268 CNS 69.9% | SF-295 CNS 79.1% | SF-539 CNS 72.8% | UACC-257 melanoma 31.8%

O=C(Nc1nc(Cl)nc(Nc2ccc(N3CCOCC3=O)cc2)n1)c1ccc(Cl)s1
inactive: NCI-H23 lung 88.1% | NCI-H226 lung 86.4% | NCI-H322M lung 97.8% | HOP-62 NSCLC 97.6% | NCI-H460 lung 99.9% | HOP-92 NSCLC 80.2% | A549/ATCC NSCLC 77.3% | 786-0 renal 108% | COLO 205 colon 97.3% | DU-145 prostate 104% | K-562 leukemia 64.2% | MALME-3M melanoma 88.3% | MDA-MB-231 breast 88.3% | RXF 393 renal 91.3% | SF-268 CNS 95.9% | SF-295 CNS 92.7% | SF-539 CNS 104% | UACC-257 melanoma 72.2% | M14 melanoma 90.4%

C#COc1cccc(Nc2ncnc3cc(NC(=O)[C@H](C)Cl)ccc23)c1
inactive: NCI-H23 lung 18.5% [6.25 µM] | NCI-H226 lung 41.7% [6.25 µM] | NCI-H322M lung 30% [6.25 µM] | HOP-92 NSCLC 81.5% [6.25 µM] | 786-0 renal 14.2% [6.25 µM] | COLO 205 colon 12.2% [6.25 µM] | DU-145 prostate 20.3% [6.25 µM] | K-562 leukemia 99.7% [6.25 µM] | MALME-3M melanoma 37.5% [6.25 µM] | MDA-MB-231 breast 19.1% [6.25 µM] | RXF 393 renal 15.5% [6.25 µM] | SF-268 CNS 27.7% [6.25 µM] | UACC-257 melanoma 21.2% [6.25 µM] | M14 melanoma 11.7% [6.25 µM]
active: HOP-62 NSCLC 7.33% [6.25 µM] | NCI-H522 lung -46.2% [6.25 µM] | A549/ATCC NSCLC 2.95% [6.25 µM] | SF-295 CNS 1.61% [6.25 µM] | SF-539 CNS 0.539% [6.25 µM]

CCCCO[C@@H]1C=C2[C@H]3CC(C)(C)C(=O)C[C@]3(C(=O)O[C@@H]3O[C@H](CO[C@@H]4O[C@H](CO)[C@@H](OC5OC(C)C(O)C(O)C5O)[C@H](O)[C@H]4O)[C@@H](O)[C@H](O)[C@H]3O)CC[C@@]2(C)[C@]2(C)CC[C@H]3C(C)(C)C(=O)CC[C@]3(C)[C@@H]12 (some centres not stated)
inactive: NCI-H23 lung 60.3% | NCI-H226 lung 45.6% | NCI-H322M lung 84.3% | HOP-62 NSCLC 76.1% | NCI-H522 lung 67.9% | A549/ATCC NSCLC 84.8% | 786-0 renal 29.5% | COLO 205 colon 97.2% | DU-145 prostate 97.9% | K-562 leukemia 90.5% | MALME-3M melanoma 34.2% | MDA-MB-231 breast 73.2% | RXF 393 renal 63.2% | SF-268 CNS 47.2% | SF-295 CNS 92.8% | SF-539 CNS 60.1% | UACC-257 melanoma 49.1% | M14 melanoma 40.5%
active: HOP-92 NSCLC 2.25%

Cc1c2ccccc2nc2cc3c(cc12)[C@H]1CC[C@]2(C)C(=O)CC[C@H]2[C@@H]1CC3
inactive: NCI-H23 lung 98.5% | NCI-H226 lung 91.8% | NCI-H322M lung 98.5% | HOP-62 NSCLC 105% | NCI-H460 lung 97.3% | HOP-92 NSCLC 86.9% | A549/ATCC NSCLC 86.5% | 786-0 renal 98% | COLO 205 colon 109% | DU-145 prostate 106% | K-562 leukemia 90.2% | MALME-3M melanoma 108% | MDA-MB-231 breast 91.6% | RXF 393 renal 101% | SF-268 CNS 89.5% | SF-295 CNS 99.9% | SF-539 CNS 96.5% | UACC-257 melanoma 98.3% | M14 melanoma 102%

CCN(CC)CCOc1ccc(C(=O)/C=C\c2ccc(Cl)cc2Cl)cc1
active: COLO 205 colon -53.5% | K-562 leukemia 3.71% | UACC-257 melanoma 3.72% | M14 melanoma -37.4%
inactive: NCI-H23 lung 58.3% | NCI-H226 lung 53.5% | NCI-H322M lung 63.9% | HOP-62 NSCLC 57.2% | HOP-92 NSCLC 24.5% | NCI-H522 lung 44% | A549/ATCC NSCLC 21.7% | 786-0 renal 35.9% | DU-145 prostate 51.7% | MALME-3M melanoma 42.4% | MDA-MB-231 breast 32.6% | RXF 393 renal 34% | SF-268 CNS 55.2% | SF-295 CNS 63.2% | SF-539 CNS 30%

Oc1c(I)cc(I)cc1CN(Cc1ccccn1)Cc1ccccn1
active: NCI-H460 lung 4.01% | A549/ATCC NSCLC 7.57% | SF-539 CNS 4.05% | UACC-257 melanoma 1.45% | M14 melanoma -16.6%
inactive: NCI-H23 lung 25.6% | NCI-H226 lung 21.7% | NCI-H322M lung 18.4% | HOP-62 NSCLC 18.7% | HOP-92 NSCLC 24.4% | 786-0 renal 18.2% | COLO 205 colon 16% | DU-145 prostate 29% | K-562 leukemia 14.2% | MALME-3M melanoma 17.1% | MDA-MB-231 breast 33.4% | RXF 393 renal 46.7% | SF-268 CNS 19.7% | SF-295 CNS 23.5%

— PubChem BioAssay (NCI)
